This note sets out measurements from PubChem BioAssay (NCATS).

Assay [1] is described as follows: qHTS profiling of the MIPE4 collection as inhibitors of Plasmodium falciparum (DD2) proliferation (Rep 2) (AID 743346). The settings on record: P. falciparum Dd2 in erythrocytes, SYBR Green DNA, 72 h; at 28.5 µM unless noted. Put shortly:
(§1)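 Parasite DNA was quantified by SYBR Green I fluorescence (ex 485, em 535 nm) after overnight lysis in saponin/Triton buffer at room temperature. Cultures at 0.3% parasitemia and 2.5% hematocrit were first exposed to compound for 72 h at 37 C; signals were normalised to artemisinin (0.29 uM) and vehicle wells.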
In general terms: qHTS replaces the single test concentration by a dilution series.

Assay [2] can be described thus: qHTS profiling of the MIPE4 collection as inhibitors of Plasmodium falciparum (HB3) proliferation (AID 743347).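 Note: plate controls were DMSO vehicle wells for no effect and artemisinin wells for full effect.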 The settings on record: P. falciparum HB3 in erythrocytes, SYBR Green DNA, 72 h; at 28.5 µM unless noted. An outline of the steps: as §1
Assay [3] can be described thus: qHTS profiling of the MIPE4 collection as inhibitors of Plasmodium falciparum (DD2) proliferation (AID 743345). The settings on record: P. falciparum Dd2 in erythrocytes, SYBR Green DNA, 72 h; at 28.5 µM unless noted. Put shortly: as §1

Compound `CC(C)N(CC[C@H](c1ccccc1)c1cc(CO)ccc1O)C(C)C` registered a parasite growth, % of control (lower = inhibition) in assay [1] of 26.5%. Moreover, the growth, % of control in assay [2] worked out at 103%.

`COc1cc([C@@H]2c3cc4c(cc3[C@H](O)[C@H]3COC(=O)[C@@H]23)OCO4)cc(OC)c1OC`: the parasite growth, % of control (lower = inhibition) in assay [1] turned out to be 29.1%.

Turning to `COc1cc2c(Nc3ccc(Cl)c(Cl)c3F)ncnc2cc1OCC1C[C@@H]2CN(C)C[C@H]2C1`, the parasite growth remaining, % of DMSO control (lower = more inhibition) in assay [3] came to 7.75%. Besides, in assay [1], the parasite growth, % of control (lower = inhibition) is 18.3%. For the same compound, the growth, % of control in assay [2] amounted to 7.13%.

With `Cn1cc(-c2cnn3c(N)c(Br)c([C@H]4CCCNC4)nc23)cn1`, the parasite growth remaining, % of DMSO control (lower = more inhibition) in assay [3] was 10.3%. In addition, the parasite growth, % of control (lower = inhibition) in assay [1] stood at 8.07%. Besides, the growth, % of control in assay [2] is 3.69%.

`O=C(Nc1ccc(Oc2ccnc3[nH]ccc23)c(F)c1)c1cccn(-c2ccc(F)cc2)c1=O` displayed a parasite growth remaining, % of DMSO control (lower = more inhibition) in assay [3] of 69.1%. Further, the parasite growth, % of control (lower = inhibition) in assay [1] worked out at 29.2%. The same compound showed a growth, % of control in assay [2] of 7.02%.
